The values below come from the OligoGym collection.
Note: reference of the scale not given here.

In the first assay the target is WFIKKN1. Put plainly: pooled miR-30 sensor sort-seq; sequence = guide strand. As to conditions: shRNA.
For TTGTAGAGCACCAGCTGCCCGA, the sensor-assay potency score (higher = more potent) was -1.47. Still for that read-out and setting: the figure for TTCTTGACGCGCTTCTCGCTGG is -0.797; for TCGTAGGTCTCAAAGCCGCGGG it is -1.25. Still for that read-out and setting: the figure for TTGCCATACATCTGATCAGGGC is -0.931. For TCATCCTTGAGCACGTCCTCGA, the sensor-assay potency score (higher = more potent) was -0.412.

Consider AAGAACTTGAGGCCCATCTTGT, for which the sensor-assay potency score (higher = more potent) is -0.385. TCGCTGGTGACTCTGCTTCTCC had a sensor-assay potency score (higher = more potent) of -1.48.

The target in the next assay is WIZ. The assay is described as above. The following applies: shRNA.
For the sequence TTGACAAGTGATGTCTGGGGGG, the sensor-assay potency score (higher = more potent) was -0.32. TTCTCGAAGAACTCGCCGCAGA came in with a sensor-assay potency score (higher = more potent) of -0.9. On the same count and under the same terms, the figure for TTTGTTGATGTTCTGCCGCTGG is -0.379; for AATTCCACCTCACAGAACCTGC it is -1.06. On the same count and under the same terms, the figure for TTGAGGATCTCTCGCAGTGTGT is -1.29. The same measure, in the same setting: the figure for TTCTGCTGTAGGTCATTGGTGT is -0.0622; for TTCTTCTTGAGGATCTCTCGCA it is -0.31.

Turning to TTGGCCTTGACCTCTGCTGGGA, the sensor-assay potency score (higher = more potent) was -0.479. On the same count and under the same terms, the figure for TTCAAATTTGTTGATGTTCTGC is 0.0401; for TCTTCTTGAGGATCTCTCGCAG it is -0.0721; for TATTTGTTCAGGCTTCAGCTTC it is -1.07. Still for that read-out and setting: the figure for TTTGGAGAAGTTCATCTCCAGG is -1.49.

The target of a further assay is WNK4. The assay is described as above. The following applies: shRNA.
TTTTCTGTAGTGTCTGTAGTGT: the sensor-assay potency score (higher = more potent) was 0.147. ATTGTCGCACTTGAGATCCCGG showed a sensor-assay potency score (higher = more potent) of -0.626. The same measure, in the same setting: the figure for TACTTTTCCTCGTACATCTCGG is -0.00694; for TCAAACTTGAGGTATCGGCCAT it is -0.186; for TTTCCTCGTACATCTCGGGGGC it is -0.103. Still for that read-out and setting: the figure for TTGAGGTATCGGCCATCGGGGG is -1.54; for TTTTCCTCGTACATCTCGGGGG it is 0.127. Still for that read-out and setting: the figure for TACACCGTCTTGAAGGAGCCAC is -0.497; for TAGTTCATCCACACTGGGCTGG it is -0.183.

Sequence TTGTTGATCAGAAAGCATCAGA came in with a sensor-assay potency score (higher = more potent) of -0.592. The same measure, in the same setting: the figure for TTTCTGTAGTGTCTGTAGTGTT is -0.643.

For TTCTGTAGTGTCTGTAGTGTTT, the sensor-assay potency score (higher = more potent) is -0.833.

The target of another assay is WNT16. The assay is described as above. The following applies: shRNA.
In the case of TTAACAGTTGAAACTGATCTGT, the sensor-assay potency score (higher = more potent) was -0.124. On the same count and under the same terms, the figure for AAATCTAGGAACTTTCTGCTGA is 0.396; for TAAAATATAATAAATATCCAGG it is -0.303; for TTCTTTACAAAACACTGTCTTT it is -0.946.

For TCTACTGACATCAACTTGGCGA, the sensor-assay potency score (higher = more potent) was -0.481. For TTATCTTCTACACAGTAGTTGG, the sensor-assay potency score (higher = more potent) was -1.09. On the same count and under the same terms, the figure for TTTCTTATCTTCTACACAGTAG is -0.455; for TAACTTTTCAACATCTTCTATC it is -0.48. On the same count and under the same terms, the figure for TTTACATTAAAATACATCCTTA is -0.353.
